The text below walks through data of PubChem BioAssay (NCI).

The panel holds about 83,000 compounds, 20% with a hit somewhere; the sample as a whole holds those more often.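 Cell lines were cultured in 96-well plates, exposed to a single compound concentration, and assessed for percent growth 48 hours later.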 Activity calls are given as the source filed them. How the source made its calls: active means growth percent below 10; inactive means the rest.

In the first experiment the test system is A498 renal. As to the kind of experiment: NCI-60 one-dose screen, 48 h (100 = growth as untreated, 0 = no growth, -100 = all killed). Particulars: 10 µM unless noted.
In the case of `CCCCCCC(CC#N)(CCC)CCCC` (stereo not given), the growth was 100% (inactive).

For `COc1ccc(NC(=O)c2ccccc2-c2ccccc2)c(C(N)=O)c1`, the growth was 30.8% (inactive).

As to `NS(=O)(=O)c1ccc(N2CC(c3nc4ccccc4[nH]3)CC2=O)cc1` (stereo not given), the growth is 110% (inactive).

`Cc1nn(-c2ccccc2)c2nc(N)c(C3=NCCO3)nc12`: the growth is 92.1% (inactive).

With `CCCCNCCCN(CCCC)CCCNCCCC`, the growth is 94.6% (inactive).

Consider `C1CCC(C(CC2CCCCN2)C2CCCCC2)CC1` (stereo not given), for which the growth was 51.1% (inactive).

Turning to `Oc1c(Cl)cc(Cl)c(Cl)c1Cc1c(O)c(Cl)cc(Cl)c1Cl`, the growth is -17.3% (active).

`CSc1nc(Nc2ccc(S(=O)(=O)Nc3ccon3)cc2)c(C#N)c(-c2ccc(Cl)cc2)n1`: the growth is 93.3% (inactive).

On to `O=C(Nc1nc2ccc(OC(F)(F)F)cc2s1)c1ccc(F)cc1`, for which the growth was 16.4% (inactive).

With `COc1cccc(C=Nc2cc(C(C)C)c(O)cc2C)c1O`, the growth was 75.7% (inactive).

Consider `COC(=O)[C@H](Cc1cn(C)cn1)NC(=O)[C@H](Cc1ccccc1)NC(=O)Nc1cc(C(F)(F)F)cc(C(F)(F)F)c1`, for which the growth is -90.6% [100 µM] (active).

Regarding `Cn1c(N2N=C(c3ccc(Cl)cc3)CC2c2ccccc2)nc(-c2ccccc2)c(C#N)c1=O` (stereo not given), the growth was 79.6% (inactive).

As to `NC(=NCCCCCCN=C(N)/N=C(\N)Nc1ccc(Cl)cc1)/N=C(\N)Nc1ccc(Cl)cc1`, the growth is 11.1% (inactive).

Regarding `Oc1c(N=Nc2nn[nH]n2)ccc2ccccc12`, the growth is 102% (inactive).

On to `Cc1ccc(/C=C/C(=O)c2ccc(F)cc2)s1`, for which the growth was 70.1% (inactive).

Turning to `CC[N+](CCCCCCCCCC[N+](CC)(c1ccccn1)c1ccccn1)(c1ccccn1)c1ccccn1`, the growth is -2.28% (active).

Take `O=C(c1ccc(N2CCOCC2)cc1[N+](=O)[O-])N1CCOCC1`: the growth is 104% (inactive).

With `Cc1ccc(-c2c3c(N)nc(-c4ccncc4)nc3nc3c2c(C)nn3-c2ccccc2)cc1`, the growth is 82.7% (inactive).

For `COc1cccc(CCN2C(=O)CCC3=C2CCC3=O)c1`, the growth was 114% (inactive).

For `CC(=O)c1nn(-c2ccccc2)c(=Nc2ccccc2)cc1C`, the growth was 103% (inactive).

As for `COc1ccc(-c2nc3sc4c(c3c(=O)[nH]2)CCCCCC4)cc1`, the growth is 34.6% (inactive).

As for `CCOC(=O)/C(=C/CC/C(C)=C/CC/C(C)=C/CCc1ccoc1)CC(=O)N1CCCCC1`, the growth was -20.2% (active).

With `CCCCCCCSc1ncnc2[nH]ncc12`, the growth was 88.7% (inactive).

As to `CC1CC=CCC1C1OCC(C)(C)CO1` (stereo not given), the growth was 103% (inactive).

Take `Cc1[nH]c(=O)[nH]c(=O)c1CCSSCCc1c(C)[nH]c(=O)[nH]c1=O`: the growth was 107% (inactive).

`CC(NNC(=S)N1CCCCCC1)c1ccc2ccccc2n1` (stereo not given): the growth was 71.1% (inactive).

On to `NS(=O)(=O)c1ccc(-n2nc(-c3ccc(Br)cc3)ccc2=O)cc1`, for which the growth is 40.6% [100 µM] (inactive).

For `CCOc1cc(CCNS(=O)(=O)c2ccc(C)cc2)c(C(C)=O)cc1OCC`, the growth is 62.1% [100 µM] (inactive).

For the compound `CC(=O)N1N=C(c2ccc(Nc3ccnc4cc(Cl)ccc34)cc2)CC1c1ccc(Cl)cc1` (stereo not given), the growth is 43.9% (inactive).

As to `COC(=O)[C@H](Cc1cnc[nH]1)NC(=O)[C@@H](NC(=O)Nc1cc(C(F)(F)F)cc(C(F)(F)F)c1)C(C)C`, the growth is -87.8% [100 µM] (active).

As for `CCCCCCCCCCCCC1CCCC(C)C1` (stereo not given), the growth was 98.5% (inactive).

With `FC(F)(F)c1ccc(-c2cnc(-c3nn[nH]n3)nc2NC2CCCCCC2)cc1`, the growth is 61.5% [50 µM] (inactive).

As to `CCCCCc1c(C)[nH]c(/C=C2\N=C(c3ccc[nH]3)C=C2OCc2ccccc2)c1C`, the growth was -79.2% [100 µM] (active).

For `COc1c(Br)cc(C(c2cc(Br)c(OC)c(Br)c2)c2ccccc2C(=O)O)cc1Br`, the growth is 107% (inactive).

`CCOC(=O)C(C(=O)OCC)C1CCCCC1`: the growth was 107% (inactive).

Take `N#Cc1ncc(-c2ccc(C(F)(F)F)cc2)c(NC2CCCCCC2)n1`: the growth is 77.6% (inactive).

In the case of `CCCCCCCC[Si](OCC)(OCC)OCC`, the growth is 105% (inactive).

As for `C[C@H]1O[C@@H](O[C@H]2[C@@H](O)C[C@H](O[C@H]3[C@@H](O)C[C@H](O[C@H]4CC[C@]5(C)C6CC[C@]7(C)[C@@H](C8=CC(=O)OC8)CC[C@]7(O)C6CC[C@@H]5C4)O[C@@H]3C)O[C@@H]2C)C[C@H](O)[C@@H]1O` (stereo not given in full), the growth was -28.5% (active).

The next experiment deals with CCRF-CEM leukemia. Described as above. The following applies: 10 µM unless noted.
In the case of `COc1ccc(NC(=O)c2ccccc2-c2ccccc2)c(C(N)=O)c1`, the growth was 11.7% (inactive).

With `Cc1ccc(-c2csc(N)n2)cc1`, the growth was 92% (inactive).

`NS(=O)(=O)c1ccc(N2CC(c3nc4ccccc4[nH]3)CC2=O)cc1` (stereo not given): the growth was 98.3% (inactive).

For the compound `C1CCC(C(CC2CCCCN2)C2CCCCC2)CC1` (stereo not given), the growth is 4.88% (active).

As to `Oc1c(Cl)cc(Cl)c(Cl)c1Cc1c(O)c(Cl)cc(Cl)c1Cl`, the growth was 5.78% (active).

As for `CSc1nc(Nc2ccc(S(=O)(=O)Nc3ccon3)cc2)c(C#N)c(-c2ccc(Cl)cc2)n1`, the growth was 6.79% (active).

In the case of `O=C(Nc1nc2ccc(OC(F)(F)F)cc2s1)c1ccc(F)cc1`, the growth was 32.1% (inactive).

On to `COc1cccc(C=Nc2cc(C(C)C)c(O)cc2C)c1O`, for which the growth was 35% (inactive).

With `NC(=NCCCCCCN=C(N)/N=C(\N)Nc1ccc(Cl)cc1)/N=C(\N)Nc1ccc(Cl)cc1`, the growth is 12.5% (inactive).

For the compound `Cc1ccc(/C=C/C(=O)c2ccc(F)cc2)s1`, the growth is 8.11% (active).

`O=C(c1ccc(N2CCOCC2)cc1[N+](=O)[O-])N1CCOCC1`: the growth is 104% (inactive).

`COc1ccc(-c2nc3sc4c(c3c(=O)[nH]2)CCCCCC4)cc1`: the growth is 30% (inactive).

Turning to `CCOC(=O)/C(=C/CC/C(C)=C/CC/C(C)=C/CCc1ccoc1)CC(=O)N1CCCCC1`, the growth was 22.7% (inactive).

Consider `CCCCCCCSc1ncnc2[nH]ncc12`, for which the growth is 76% (inactive).

Regarding `CC(=O)N1N=C(c2ccc(Nc3ccnc4cc(Cl)ccc34)cc2)CC1c1ccc(Cl)cc1` (stereo not given), the growth is 31% (inactive).

Take `N#Cc1ncc(-c2ccc(C(F)(F)F)cc2)c(NC2CCCCCC2)n1`: the growth was 24.8% (inactive).

As for `C[C@H]1O[C@@H](O[C@H]2[C@@H](O)C[C@H](O[C@H]3[C@@H](O)C[C@H](O[C@H]4CC[C@]5(C)C6CC[C@]7(C)[C@@H](C8=CC(=O)OC8)CC[C@]7(O)C6CC[C@@H]5C4)O[C@@H]3C)O[C@@H]2C)C[C@H](O)[C@@H]1O` (stereo not given in full), the growth is -58.6% (active).
